Results taken from PubChem BioAssay (EPA / NIEHS).
Several values for one entry are separate records, joined by “and”; a condition that tells them apart may be missing. Equal values may be shown once. Some structures have more than one record in an assay (separate samples or runs), and their calls can disagree. Activity calls are given as the source filed them. How the source made its calls: active means hit-call score of the fitted dose curve at least 0.9, where 1 is the maximum; inactive means score below 0.9.

Experiments:
[1] = read-out: Basic fibroblast growth factor (bFGF), FGF2 (gene 2247); experiment: BSK_MyoF_bFGF: BioMAP Diversity Plus: MyoF Assay for Basic fibroblast growth factor (bFGF) Biomarker Activity (AID 2284246); details: primary human lung fibroblasts
Method in brief: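 Human lung fibroblasts were dosed with chemicals and bFGF was quantified by ELISA 24 h later. Activity was fitted in the gain-of-signal direction relative to DMSO as negative control and baseline. Parallel SRB total-protein staining tracked overt cytotoxicity.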

[2] = read-out: Monokine induced gamma interferon (MIG), CXCL9 (gene 4283); experiment: BSK_KF3CT_MIG: BioMAP Diversity Plus: KF3CT Assay for Monokine induced gamma interferon (MIG) Biomarker Activity (AID 2284248); details: primary human keratinocytes with fibroblasts
Method in brief: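 Human keratinocyte plus foreskin fibroblast primary co-culture dosed with test chemical for 24 h; MIG level measured by ELISA and fitted in the positive direction against DMSO as baseline.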

[3] = read-out: Vascular cell adhesion molecule 1 (VCAM1), VCAM1 (gene 7412); experiment: BSK_BF4T_VCAM1: BioMAP Diversity Plus: BF4T Assay for Vascular cell adhesion molecule 1 (VCAM1) Biomarker Activity (AID 2284249); details: primary human bronchial epithelial cells with fibroblasts
Method in brief: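 Human bronchial epithelial cell and dermal fibroblast co-culture exposed 24 h. VCAM-1 measured by ELISA; parallel SRB total-protein staining for cytotoxicity. Fitted in positive direction relative to DMSO.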

[4] = read-out: Collagen I, COL1A1 (gene 1277); experiment: BSK_hDFCGF_CollagenI: BioMAP Diversity Plus: hDFCGF Assay for Collagen I Biomarker Activity (AID 2284250); details: primary human foreskin fibroblasts
Method in brief: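 Primary human foreskin fibroblasts (hDFCGF system) exposed to chemical for 24 h; Collagen I measured by ELISA. Activity fitted in the positive direction relative to DMSO baseline, with SRB total-protein staining in parallel cultures for overt cytotoxicity.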

[5] = read-out: Interferon-inducible T-cell alpha chemoattractant (ITAC), CXCL11 (gene 6373); experiment: BSK_hDFCGF_ITAC: BioMAP Diversity Plus: hDFCGF Assay for Interferon-inducible T-cell alpha chemoattractant (ITAC) Biomarker Activity (AID 2284251); details: primary human foreskin fibroblasts
Method in brief: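 ELISA readout of I-TAC after 24 h chemical exposure; human dermal foreskin fibroblast primary cells. Positive-direction fitting vs DMSO baseline. Parallel SRB total-protein staining (0.1% SRB after 10% TCA fixation, 560 nm) flags cytotoxicity.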

[6] = read-out: Plasminogen activator inhibitor-1 (PAI1), SERPINE1 (gene 5054); experiment: BSK_KF3CT_PAI1: BioMAP Diversity Plus: KF3CT Assay for Plasminogen activator inhibitor-1 (PAI1) Biomarker Activity (AID 2284252); details: primary human keratinocytes with fibroblasts
Method in brief: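 Human primary keratinocyte/foreskin fibroblast co-culture was dosed with compound and sampled at 24 h. PAI-1 was quantified by ELISA, with activity fitted in the positive direction relative to DMSO vehicle as baseline.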

[7] = read-out: Macrophage Inflammatory Protein-1 Alpha (MIP1a), CCL3 (gene 6348); experiment: BSK_IMphg_MIP1a: BioMAP Diversity Plus: IMphg Assay for Macrophage Inflammatory Protein-1 Alpha (MIP1a) Biomarker Activity (AID 2284255); details: primary human endothelial cells with macrophages
Method in brief: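 Co-culture of human venular endothelial cells and macrophages exposed to compounds for 24 h; MIP-1a measured by ELISA relative to DMSO. Cytotoxicity assessed in parallel cultures by sulforhodamine B total-protein staining at 560 nm.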

[8] = read-out: Plasminogen activator inhibitor-1 (PAI1), SERPINE1 (gene 5054); experiment: BSK_MyoF_PAI1: BioMAP Diversity Plus: MyoF Assay for Plasminogen activator inhibitor-1 (PAI1) Biomarker Activity (AID 2284256); details: primary human lung fibroblasts
Method in brief: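 ELISA read-out of PAI-1 from primary human lung fibroblast cultures 24 h after dosing; gain-of-signal fit versus DMSO control.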

CD69, CD69 (gene 969) = experiment: BSK_IMphg_CD69: BioMAP Diversity Plus: IMphg Assay for CD69 Biomarker Activity (AID 2284257); details: primary human endothelial cells with macrophages
Method in brief: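 Human venular endothelial cells co-cultured with macrophages; CD69 quantified by ELISA 24 h after compound addition. Activity fitted in the positive direction relative to DMSO baseline; cytotoxicity tracked in parallel cultures via SRB total-protein staining.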

[9] = read-out: Eotaxin 3, CCL26 (gene 10344); experiment: BSK_BF4T_Eotaxin3: BioMAP Diversity Plus: BF4T Assay for Eotaxin 3 Biomarker Activity (AID 2284258); details: primary human bronchial epithelial cells with fibroblasts
Method in brief: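 Co-culture of human bronchial epithelial cells and dermal fibroblasts, exposed to chemicals for 24 h versus DMSO. Eotaxin-3 quantified by ELISA; cytotoxicity checked in parallel cultures by sulforhodamine B total-protein staining.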

Measured: AC50

O=P(O)(O)CCC(F)(F)C(F)(F)C(F)(F)C(F)(F)C(F)(F)C(F)(F)C(F)(F)C(F)(F)F
active: [5] 0.236 µM | [9] 8.05 µM
inactive: [1] | [2] | [3] | [4] | [5] | [6] | [7] | [8] | CD69, CD69 (gene 969) | [9]

CN(Cc1cnc2nc(N)nc(N)c2n1)c1ccc(C(=O)N[C@@H](CCC(=O)O)C(=O)O)cc1
inactive: all assays above

O=C1c2ccc(O)c(O)c2C(=O)c2c(O)ccc(O)c21
inactive: [1] | [8]

O=C(NCc1ncc(C(F)(F)F)cc1Cl)c1c(Cl)cccc1Cl
inactive: [1] | [8]

O=C(NO)c1ccccc1
inactive: [1] | [8]

Cc1ccc(N=Nc2c(O)ccc3ccccc23)c(C)c1
inactive: [1] | [8]

CN(C)c1ccc(C(=C2C=CC(=[N+](C)C)C=C2)c2ccccc2)cc1
active: [1] 0.647 µM | [8] 0.675 µM

O=S(=O)(O)C(F)(F)C(F)(F)C(F)(F)C(F)(F)C(F)(F)C(F)(F)C(F)(F)C(F)(F)C(F)(F)C(F)(F)F
active: [5] 8.02 µM | [9] 5.78 µM and 2.59 µM
inactive: [1] | [2] | [3] | [4] | [5] | [6] | [7] | [8] | CD69, CD69 (gene 969)

CN(CCO)S(=O)(=O)C(F)(F)C(F)(F)C(F)(F)C(F)(F)C(F)(F)C(F)(F)C(F)(F)C(F)(F)F
active: [4] 1.65 µM and 879 nM | [6] 71.5 nM
inactive: [1] | [2] | [3] | [5] | [6] | [7] | [8] | CD69, CD69 (gene 969) | [9]

O=C(O)CCC(F)(F)C(F)(F)C(F)(F)C(F)(F)C(F)(F)C(F)(F)F
inactive: [1] | [2] | [3] | [4] | [5] | [6] | [7] | [8] | CD69, CD69 (gene 969) | [9]
active: [7] 7.18 µM and 19.2 µM | CD69, CD69 (gene 969) 13.6 µM | [9] 2.88 µM

O=P(O)(O)CCC(F)(F)C(F)(F)C(F)(F)C(F)(F)C(F)(F)C(F)(F)F
inactive: all assays above

OCC(F)(F)C(F)(F)C(F)(F)C(F)(F)C(F)(F)C(F)(F)C(F)(F)C(F)(F)C(F)(F)C(F)(F)C(F)(F)F
active: [4] 42.7 nM and 48.2 nM
inactive: all other assays above

O=C(O)C(F)(F)OC(F)(F)C(F)(F)OC(F)(F)C(F)(F)OC(F)(F)C(F)(F)C(F)(F)C(F)(F)F
active: [1] 16.8 µM and 14 µM | [2] 29.6 µM and 27.5 µM | [3] 7.4 µM and 6.87 µM | [4] 30 µM | [5] 11.1 µM and 11.3 µM | [6] 15.9 µM and 18.7 µM | [7] 36.5 µM and 38.3 µM | [8] 14.6 µM and 13.3 µM | CD69, CD69 (gene 969) 40.2 µM and 24.2 µM | [9] 7.32 µM and 7.02 µM

O=C(CC(=O)C(F)(F)C(F)(F)C(F)(F)F)c1cccs1
active: [3] 20.6 µM and 19.3 µM | [4] 8.04 µM | [5] 7.8 µM | [6] 18700 nM | [7] 52.5 µM and 24.1 µM | CD69, CD69 (gene 969) 30 µM | [9] 12.8 µM and 13 µM
inactive: [1] | [2] | [4] | [5] | [6] | [8]

O=C1OC2(c3ccccc31)c1cc(I)c(O)c(I)c1Oc1c2cc(I)c(O)c1I
active: [1] 9.75 µM | [8] 2.72 µM

O=C(O)CCC(F)(F)C(F)(F)C(F)(F)C(F)(F)C(F)(F)F
inactive: [1] | [2] | [3] | [4] | [5] | [6] | [7] | [8] | CD69, CD69 (gene 969) | [9]
active: [5] 2.04 µM | [7] 835 nM

Cc1ccc(C(=O)c2ccccc2)cc1
inactive: [1] | [8]

C=CC(=O)OCCC(F)(F)C(F)(F)C(F)(F)C(F)(F)C(F)(F)C(F)(F)C(F)(F)C(F)(F)F
inactive: all assays above

C=CC(C)(CCC=C(C)C)OC(C)=O (configuration not stated)
inactive: [1] | [8]

Clc1ccc(Nc2nnc(Cc3ccncc3)c3ccccc23)cc1
inactive: [1] | [8]

CCCCC(CC)C(=O)OCCOCCOCCOCCOC(=O)C(CC)CCCC (configuration not stated)
inactive: [1] | [8]

Oc1ccc(Cc2ccccc2O)cc1
inactive: [2] | [4] | [5] | [6]

C[C@]12CC[C@@H]3c4ccc(O)cc4CC[C@H]3[C@@H]1C[C@@H](O)[C@@H]2O
inactive: [1] | [8]

COc1cccc(O)c1
inactive: [1] | [8]

Oc1cc2ccccc2cc1O
inactive: [1] | [8]

NC(=NCCCCCCN=C(N)/N=C(\N)Nc1ccc(Cl)cc1)/N=C(\N)Nc1ccc(Cl)cc1
active: [1] 9.23 µM | [8] 4.43 µM

O=C1NS(=O)(=O)c2ccccc21
inactive: [2] | [4] | [5] | [6]

C=COC(=O)C(C)(C)CCCCCC
active: [1] 34.8 µM | [8] 34 µM

CC[N+](CC)(CC)Cc1ccccc1
inactive: [1] | [8]

CCCCCCCCCCCCCCCCCC[N+](C)(C)Cc1ccccc1
active: [1] 3.06 µM | [8] 2.91 µM

CC(C)(C)c1ccc(O)c(O)c1
active: [1] 30.1 µM | [8] 33.3 µM

C=CC(=C)CC/C=C(\C)CCC=C(C)C
inactive: [1] | [8]

CC1=NN(c2ccccc2)C(=O)C1
inactive: [1] | [8]

CCCCCCCCCCCC
active: [2] 20.2 µM and 20.6 µM | [4] 9.41 µM and 9.63 µM | [5] 8.55 µM and 5.79 µM | [6] 10.4 µM and 10.5 µM

Oc1c(Cl)cc(Cl)cc1Sc1cc(Cl)cc(Cl)c1O
active: [2] 2.92 µM and 2.86 µM | [4] 1.32 µM and 960 nM | [5] 1.25 µM and 1.44 µM | [6] 1.67 µM and 1.83 µM

COc1cc(OC)nc(NC(=O)NS(=O)(=O)Nc2ccccc2C(=O)N(C)C)n1
inactive: [1] | [8]

COC1=CC(=O)C[C@@H](C)[C@]12Oc1c(Cl)c(OC)cc(OC)c1C2=O
inactive: [1] | [8]

OCCN1CN(CCO)CN(CCO)C1
inactive: [1] | [8]

COCN(COC)c1nc(N(COC)COC)nc(N(COC)COC)n1
inactive: [1] | [8]

CCCCCc1ccc(O)cc1
active: [1] 28 µM | [8] 32.2 µM

CCOC(=O)CN[C@@H](C(=O)N1CC[C@H]1C(=O)NCc1ccc(/C(N)=N/O)cc1)C1CCCCC1
inactive: [1] | [8]

Cc1cccc2c1ccc1ccccc12
inactive: [1] | [8]
